Laboratory results taken from PubChem BioAssay (NCI).
This is part of a sample that, as a whole, favours compounds with a hit. Of some 83,000 tested, about 20% had one in any assay.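 Method: cells in 96-well plates; compound added at one concentration; 48 h incubation; percent growth measured; values under 10 scored active.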 Active and inactive are the calls of the source.

tested on: TK-10 renal; test: NCI-60 one-dose screen, 48 h (100 = growth as untreated, 0 = no growth, -100 = all killed); settings: 10 µM unless noted

Structure (SMILES)	growth
CC(CO)(CO)C(=O)O	103% (inactive)
O=C(O)Cc1cccc2ccccc12	102% (inactive)
O=c1[nH]c(=O)c2cc(Cl)cc(Cl)c2[nH]1	97.6% (inactive)
C=CCC(OC(C)=O)c1ccc(OC)c(OC)c1 (configuration not stated)	102% (inactive)
C=CCC(OC(C)=O)c1ccc(C(C)C)cc1 (configuration not stated)	96.4% (inactive)
COC(=O)Cc1cc(COC(C)=O)ccc1C	88.5% (inactive)
CCCCCCCCCCCCCCCCCC(=O)NCCNC(=O)CCCCCCCCCCCCCCCCC	106% (inactive)
CC(=O)c1cccc(N(C)S(=O)(=O)c2ccc(C)cc2)c1	90.4% (inactive)
N#CC1(O)CCCCC1	102% (inactive)
CC(=O)OC(C)c1cccc(C#N)c1 (configuration not stated)	110% (inactive)
CCN(C(C)=O)c1ccc([N+](=O)[O-])cc1	93% (inactive)
CC(C)=CCC[C@@H](C)[C@H]1CC[C@@]2(C)C3=C(CC[C@]12C)[C@@]1(C)CC[C@H](O)C(C)(C)[C@@H]1CC3	112% (inactive)
CCOc1ccc(C(=O)NCC(C)C)cc1	97.8% (inactive)
CCOC(=O)C(C#N)=C1CCN(C)CC1	108% (inactive)
CCOC(C=O)OCC	93.1% (inactive)
Cc1nc(O)cc(=O)[nH]1	107% (inactive)
COC1OC(C(O)C(O)CO)C(O)C(O)C1O (configuration not stated)	107% (inactive)
O=C(Nc1ccccc1)c1ccco1	98.9% (inactive)
NC(=O)OCCO	98.8% (inactive)

Structure (SMILES)	growth
CC(=O)c1ccc(C)cc1	105% (inactive)
O=C(CC(CC(=O)c1ccccc1)c1ccccn1)c1ccccc1	123% (inactive)
ON1CCCC1	94% (inactive)
CC(=O)c1cccc(NS(=O)(=O)c2ccc(C)cc2)c1	90.3% (inactive)
CC(=O)NC(CCc1ccc(Cl)c(Cl)c1)c1cccc(O)c(=O)c1 (configuration not stated)	25.8% (inactive)
O=S(=O)(OCCOS(=O)(=O)c1ccccc1)c1ccccc1	102% (inactive)
Cc1cccc2ccccc12	103% (inactive)
O=C(OC1CCCC1)c1ccccc1Cl	100% (inactive)
N#CCCN1C(=O)CCC1C(=O)O (configuration not stated)	103% (inactive)
CCOC(=O)C(CCC#N)(CCC#N)C(=O)OCC	102% (inactive)
Cc1ccc(OC(=O)c2ccccc2)cc1	98.1% (inactive)
O=C1NC(=O)C(c2ccccc2)O1 (configuration not stated)	101% (inactive)
O=C(CCl)Oc1ccc([N+](=O)[O-])cc1	109% (inactive)
CCCCNC(=O)c1ccc(OCC)cc1	105% (inactive)
CC(CCC#N)(CCC#N)C(=O)c1ccccc1	106% (inactive)
O=[N+]([O-])c1c(Cl)ncnc1Cl	107% (inactive)
Cc1ccc(S(=O)(=O)CCCl)cc1	97.4% (inactive)
Cc1ccc(NC(=O)c2ccccc2Cl)cc1	115% (inactive)

tested on: ACHN renal; test: as above; settings: 10 µM unless noted

Structure (SMILES)	growth
O=C(O)Cc1cccc2ccccc12	103% (inactive)
O=c1[nH]c(=O)c2cc(Cl)cc(Cl)c2[nH]1	103% (inactive)
C=CCC(OC(C)=O)c1ccc(OC)c(OC)c1 (configuration not stated)	99% (inactive)
C=CCC(OC(C)=O)c1ccc(C(C)C)cc1 (configuration not stated)	108% (inactive)
COC(=O)Cc1cc(COC(C)=O)ccc1C	103% (inactive)
CCCCCCCCCCCCCCCCCC(=O)NCCNC(=O)CCCCCCCCCCCCCCCCC	86.2% (inactive)
CC(=O)c1cccc(N(C)S(=O)(=O)c2ccc(C)cc2)c1	107% (inactive)
N#CC1(O)CCCCC1	106% (inactive)
CC(=O)OC(C)c1cccc(C#N)c1 (configuration not stated)	113% (inactive)
CCN(C(C)=O)c1ccc([N+](=O)[O-])cc1	113% (inactive)
CC(C)=CCC[C@@H](C)[C@H]1CC[C@@]2(C)C3=C(CC[C@]12C)[C@@]1(C)CC[C@H](O)C(C)(C)[C@@H]1CC3	101% (inactive)
CCOc1ccc(C(=O)NCC(C)C)cc1	107% (inactive)
CCOC(=O)C(C#N)=C1CCN(C)CC1	97.9% (inactive)
CCOC(C=O)OCC	112% (inactive)
Cc1nc(O)cc(=O)[nH]1	107% (inactive)
COC1OC(C(O)C(O)CO)C(O)C(O)C1O (configuration not stated)	101% (inactive)
O=C(Nc1ccccc1)c1ccco1	107% (inactive)
NC(=O)OCCO	113% (inactive)

Structure (SMILES)	growth
CC(=O)c1ccc(C)cc1	109% (inactive)
O=C(CC(CC(=O)c1ccccc1)c1ccccn1)c1ccccc1	97.8% (inactive)
ON1CCCC1	109% (inactive)
CC(=O)c1cccc(NS(=O)(=O)c2ccc(C)cc2)c1	106% (inactive)
O=S(=O)(OCCOS(=O)(=O)c1ccccc1)c1ccccc1	105% (inactive)
Cc1cccc2ccccc12	99.7% (inactive)
O=C(OC1CCCC1)c1ccccc1Cl	104% (inactive)
N#CCCN1C(=O)CCC1C(=O)O (configuration not stated)	101% (inactive)
CCOC(=O)C(CCC#N)(CCC#N)C(=O)OCC	109% (inactive)
Cc1ccc(OC(=O)c2ccccc2)cc1	117% (inactive)
O=C1NC(=O)C(c2ccccc2)O1 (configuration not stated)	99.2% (inactive)
O=C(CCl)Oc1ccc([N+](=O)[O-])cc1	109% (inactive)
CCCCNC(=O)c1ccc(OCC)cc1	109% (inactive)
CC(CCC#N)(CCC#N)C(=O)c1ccccc1	114% (inactive)
O=[N+]([O-])c1c(Cl)ncnc1Cl	94.8% (inactive)
Cc1ccc(S(=O)(=O)CCCl)cc1	98.2% (inactive)
Cc1ccc(NC(=O)c2ccccc2Cl)cc1	103% (inactive)
